{"source": "PubChem BioAssay (NCATS)", "note": "Results filed as inconclusive are left out. Entries that show only a call come without a potency. The source made the active and inactive calls. Calls come from the whole dose curve; as a rule, active = well fitted inhibition curve with a large enough effect; inconclusive = small, poorly fitted or top-dose-only effect; inactive = no such curve, though single readings can be large or run the other way."}
{"assay": "qHTS for Inhibitors of ATXN expression: Validation (AID 588378); note: nearly all actives have a fitted effect of over 75% in size", "details": "cell-based ATXN2 expression reporter assay, luminescence; series mostly up to 57.1 µM", "in_short": "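Luciferase luminescence (Bright-Glo) from an ATXN2-FFLuc HEK293 line after 24 h compound exposure at 37 °C, preceded by a CellTiter-Fluor fluorescence viability read. Serial dilutions of a reference ATXN2 inhibitor and a luciferase inhibitor served as controls.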"}
{"smiles": "N[C@@H](CCCC(=O)O)C(=O)O", "Potency": "inactive"}
{"smiles": "CSC(N)=NCCC[C@H](N)C(=O)O", "Potency": "inactive"}
{"smiles": "NCCCCN=C(N)N", "Potency": "inactive"}
{"smiles": "C#CCn1c(=O)c2c(ncn2C)n(C)c1=O", "Potency": "inactive"}
{"smiles": "O=C(O)Cc1c[nH]c2ccc(O)cc12", "Potency": "inactive"}
{"smiles": "COc1cc(N)c(Cl)cc1C(=O)OCCN1CCCCC1", "Potency": "inactive"}
{"smiles": "c1ccc(C2CN3CCSC3=N2)cc1", "note": "(configuration not stated)", "Potency": "inactive"}
{"smiles": "NCCS(=O)O", "Potency": "inactive"}
{"smiles": "Oc1ccc(Cn2cc[nH]c2=S)cc1", "Potency": "inactive"}
{"smiles": "COc1ccc(-c2ccc(N)[n+](CCCC(=O)O)n2)cc1", "Potency": "inactive"}
{"smiles": "CC(C)Cn1c(=O)n(C)c(=O)c2[nH]cnc21", "Potency": "inactive"}
{"smiles": "Cn1cc(C(F)(F)F)nc1-c1ccc(OCC(O)CNCCOc2ccc(O)c(C(N)=O)c2)cc1", "note": "(configuration not stated)", "Potency": "inactive"}
{"smiles": "Cn1c(=O)c2c(nc(/C=C/c3cccc(Cl)c3)n2C)n(C)c1=O", "Potency": "inactive"}
{"smiles": "NC/C=C\\C(=O)O", "Potency": "inactive"}
{"smiles": "Nc1ccc(-c2nc3ccc(-c4nc5ccc(N)cc5[nH]4)cc3[nH]2)cc1", "Potency": "inactive"}
{"smiles": "NC(=O)c1cc[n+](CC2=C(C(=O)O)N3C(=O)[C@@H](NC(=O)[C@@H](c4ccccc4)S(=O)(=O)[O-])[C@H]3SC2)cc1", "Potency": "inactive"}
{"smiles": "N[C@@H](Cc1c[nH]c2ccccc12)C(=O)O", "Potency": "inactive"}
{"smiles": "CN[C@H](CC(=O)O)C(=O)O", "Potency": "inactive"}
{"smiles": "CCCCCCCCCC[Si](C)(C)CCC(=O)NC(Cc1ccc(C)cc1)c1ccccc1", "note": "(configuration not stated)", "Potency": "inactive"}
{"smiles": "Cc1cccc(C)c1OCC(N)C(C)C", "note": "(configuration not stated)", "Potency": "inactive"}
{"smiles": "Cn1ccnc1", "Potency": "inactive"}
{"smiles": "CCCn1c(=O)c2[nH]c(-c3ccc(S(=O)(=O)O)cc3)nc2n(CCC)c1=O", "Potency": "inactive"}
{"smiles": "C#CC(N)CCC(=O)O", "note": "(configuration not stated)", "Potency": "inactive"}
{"smiles": "COc1ccccc1N1CCN(CCCCNC(=O)c2ccc3ccccc3c2)CC1", "Potency": "inactive"}
{"smiles": "CCSC(=N)N", "Potency": "inactive"}
{"smiles": "O=C(O)[C@H]1NCCC[C@H]1C(=O)O", "Potency": "inactive"}
{"smiles": "CC(C)NC[C@H](O)COc1ccc(CC(N)=O)cc1", "Potency": "inactive"}
{"smiles": "CCC(=O)N1CCN(C(=O)c2ccccc2)CC1", "Potency": "inactive"}
{"smiles": "NC(=O)CNCCC(c1ccccc1)c1ccccc1", "Potency": "inactive"}
{"smiles": "Nc1ncnc2c1ncn2C1CCCO1", "note": "(configuration not stated)", "Potency": "inactive"}
{"smiles": "N=C(N)c1ccccc1", "Potency": "inactive"}
{"smiles": "O=C(O)/C=C/c1ccc(O)c(O)c1", "Potency": "inactive"}
{"smiles": "Cc1nc(N=Nc2ccc(C(=O)O)cc2)c(COP(=O)(O)O)c(C=O)c1O", "Potency": "inactive"}
{"smiles": "CC[N+](CC)(CC)CC(=O)Nc1c(C)cccc1C", "Potency": "inactive"}
{"smiles": "CCN1C(=O)C=CC1=O", "Potency": "inactive"}
{"smiles": "O=C(O)CCC(=O)N1CCCC1C(=O)O", "note": "(configuration not stated)", "Potency": "inactive"}
{"smiles": "O=C(O)C1CCNCC1", "Potency": "inactive"}
